From the supplement of paper PMC9262897, “Low-cost anti-mycobacterial drug discovery using engineered E. coli” (Nature Communications, 2022)
Structures can show the parent of a compound that is named as a salt. ± gives the standard deviation of the averaged measurements.

System: E. coli TESEC Mtb Alr
Test: growth (OD600 after 10 h); higher = more growth (less inhibition)
Conditions: compound 0.1 mM
Description: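 TESEC Mtb Alr E. coli, or the Alr+ wild-type control, in 384-well plates with Prestwick library compounds at 0.1 mM and 1% DMSO, across arabinose induction levels of 1E3 to 1E7 nM. Growth is read as OD600 after 10 h at 37 °C in triplicate biological replicates.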

[1] = arabinose 1000 nM, raw OD600 reference: median of DMSO wells 0.294, cell-free background 0.041
[2] = arabinose 10000 nM, raw OD600 reference: median of DMSO wells 0.264, cell-free background 0.041
[3] = arabinose 100000 nM, raw OD600 reference: median of DMSO wells 0.201, cell-free background 0.041
[4] = arabinose 1000000 nM, raw OD600 reference: median of DMSO wells 0.193, cell-free background 0.041
[5] = arabinose 10000000 nM, raw OD600 reference: median of DMSO wells 0.146, cell-free background 0.041

CN1CCN(C(c2ccccc2)c2ccccc2)CC1 [Cyclizine hydrochloride]
growth [1]: 0.278 ± 0.011
growth [2]: 0.256 ± 0.0077
growth [3]: 0.188 ± 0.025
growth [4]: 0.142 ± 0.013
growth [5]: 0.142 ± 0.0021

CC(CN1c2ccccc2Sc2ccccc21)N(C)C (stereo not given) [Promethazine hydrochloride]
growth [1]: 0.215 ± 0.013
growth [2]: 0.2742 ± 0.0025
growth [3]: 0.197 ± 0.018
growth [4]: 0.13 ± 0.0016
growth [5]: 0.157 ± 0.004

CCCCC1C(=O)N(c2ccccc2)N(c2ccc(O)cc2)C1=O (stereo not given) [Oxyphenbutazone]
growth [1]: 0.255 ± 0.0043
growth [2]: 0.262 ± 0.0047
growth [3]: 0.211 ± 0.027
growth [4]: 0.124 ± 0.0071
growth [5]: 0.129 ± 0.004

CCCCc1nc(Cl)c(CO)n1Cc1ccc(-c2ccccc2-c2nnn[nH]2)cc1 [Losartan]
growth [1]: 0.281 ± 0.015
growth [2]: 0.258 ± 0.0039
growth [3]: 0.209 ± 0.026
growth [4]: 0.161 ± 0.0058
growth [5]: 0.1297 ± 0.0011

COc1ccccc1OCC(O)COC(N)=O (stereo not given) [Methocarbamol]
growth [1]: 0.282 ± 0.0088
growth [2]: 0.275 ± 0.012
growth [3]: 0.218 ± 0.018
growth [4]: 0.187 ± 0.0043
growth [5]: 0.141 ± 0.006

COc1ccc2c(c1)c(CC(=O)O)c(C)n2C(=O)c1ccc(Cl)cc1 [Indomethacin]
growth [1]: 0.186 ± 0.008
growth [2]: 0.2 ± 0.0069
growth [3]: 0.124 ± 0.0036
growth [4]: 0.0963 ± 0.0012
growth [5]: 0.105 ± 0.0024

CCCCOc1cc(C(=O)NCCN(CC)CC)c2ccccc2n1 [Dibucaine]
growth [1]: 0.281 ± 0.0065
growth [2]: 0.26283 ± 0.00023
growth [3]: 0.208 ± 0.0075
growth [4]: 0.154 ± 0.0091
growth [5]: 0.174 ± 0.0038

CNc1ncnc2c1ncn2[C@@H]1O[C@H](CO)[C@@H](O)[C@H]1O [N6-methyladenosine]
growth [1]: 0.334 ± 0.023
growth [2]: 0.263 ± 0.0068
growth [3]: 0.261 ± 0.012
growth [4]: 0.189 ± 0.003
growth [5]: 0.15 ± 0.0032
